The full list was thinned out, with hits kept by preference.
HT1080NT lethal = kills 2HG-producing HT-1080-NT fibrosarcoma cells; HT-1080-NT fibrosarcoma viability, CellTiter-Glo ATP luminescence, 48 h; Potency, µM (series often up to 46.1 µM), most hits filed as cytotoxic; hit rate 1.6% among 360,000; AID 686970;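 note: NT is the 2HG producing partner of a matched IDH1 knockdown line; nearly all actives have a fitted effect of over 55% in size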
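HT-1080-NT; 750 cells/well; 5% FBS RPMI; 48 h compound, 37 degrees C; CellTiter-Glo luminescence; curve fitting and curve-class assignment.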
ALOX12 inh = ALOX12 (human) lipoxygenase inhibition | purified 12hLO, xylenol orange hydroperoxide absorbance | AID 1671190 | hit rate 1.1% among 580,000 | P18054 | Potency, µM (top dose mostly 108 µM), hits mostly inhibitors
Target sequence (P18054 whole entry, looked up): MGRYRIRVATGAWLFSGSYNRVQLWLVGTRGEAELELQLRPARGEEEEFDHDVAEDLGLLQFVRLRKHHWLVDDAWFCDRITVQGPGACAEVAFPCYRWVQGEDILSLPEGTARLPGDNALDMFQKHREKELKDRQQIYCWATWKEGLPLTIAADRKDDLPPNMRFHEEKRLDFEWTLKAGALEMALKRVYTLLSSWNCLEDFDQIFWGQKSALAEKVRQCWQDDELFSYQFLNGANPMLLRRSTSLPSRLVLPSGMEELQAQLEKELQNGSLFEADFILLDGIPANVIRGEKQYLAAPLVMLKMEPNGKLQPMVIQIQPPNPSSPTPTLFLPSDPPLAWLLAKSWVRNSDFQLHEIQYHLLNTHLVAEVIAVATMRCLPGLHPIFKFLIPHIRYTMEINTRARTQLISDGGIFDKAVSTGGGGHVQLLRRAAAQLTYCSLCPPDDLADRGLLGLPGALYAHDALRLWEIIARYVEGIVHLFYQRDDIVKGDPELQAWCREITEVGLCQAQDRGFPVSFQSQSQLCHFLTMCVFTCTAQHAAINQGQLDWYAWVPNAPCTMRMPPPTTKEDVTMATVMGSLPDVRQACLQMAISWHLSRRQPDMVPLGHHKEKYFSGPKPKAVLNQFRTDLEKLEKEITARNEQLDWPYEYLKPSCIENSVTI
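Purified human 12hLO at 150 nM in 25 mM Hepes, 0.01% Triton X-100, pH 7.0, preincubated 15 min at room temperature with compound. Reaction started with 40 uM arachidonic acid, 30 min at room temperature. Hydroperoxide measured by Fe-xylenol orange, 573/405 nm absorbance ratio.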
HT1080 IDH1KD tx = HT-1080 IDH1 knockdown cell toxicity (counter line); HT-1080 IDH1 knockdown viability, ATP luminescence, 48 h; Potency, µM (titrated, usually from 46.1 µM), actives largely listed as cytotoxic; hit rate 2% among 360,000; AID 686971
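Using the IDH1-knockdown HT-1080 line run in the same batch and compound series as the NT line, viability after 48 h at 37 °C was determined by CellTiter-Glo luminescence and expressed as % activity.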
IL-1B inflam inh = blocks inflammasome-driven IL-1 beta release. THP-1 LPS/ATP IL-1B secretion, AlphaLISA, 16 h; active compounds read low. activity change, % at 57.5 µM. hit rate 4.7% among 360,000. AID 743279; in the data active = activity change below about -50%; inconclusive = mostly about -30% to -49%
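THP-1 cells pretreated 1 hr with compounds (up to 57.5 uM final), then stimulated with LPS (250 ng/mL final) plus ATP (1.25 mM final); secreted IL-1B measured by AlphaLISA after 16 hr, decreased signal indicating inhibition.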
TDP1 cell noCPT = qHTS for Inhibitors of human tyrosyl-DNA phosphodiesterase 1 (TDP1): qHTS in cells in absence of CPT | DT40 Tdp1-/- hTDP1 cells, no CPT, ATP luminescence, 48 h | Potency, µM (top dose mostly 46.2 µM), usual class: inhibitors | hit rate 15% among 420,000 | AID 686978, 2013; note: nearly all actives have a fitted effect of over 55% in size
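Growth of hTDP1-complemented DT40 Tdp1-knockout cells is measured by ATP luminescence after at least 48 hr compound exposure at 37 °C, with DMSO substituting for the 20 nM CPT used in the parallel screen.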
TDP1 cell CPT = growth inhibition of DT40 Tdp1-/-;hTDP1 cells with camptothecin (screen for TDP1 inhibitors); AID 686979; chicken DT40 Tdp1-/-;hTDP1 cells + 20 nM CPT, ATP luminescence, 48 h; Potency, µM (highest dose often 46.2 µM), usual class: inhibitors; hit rate 12% among 420,000; note: nearly all actives have a fitted effect of over 55% in size
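Cell growth measured by CellTiter-Glo luminescence after a minimum 48 h, 37 C compound exposure with 20 nM CPT in Tdp1-knockout DT40 cells stably expressing hTDP1, seeded 400/well; qHTS titration format.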
A number is an active result; i = inactive; ? = inconclusive; nt = no result given; [ ] = dose if it differs, or a comment. Unless noted, calls come from the whole dose curve; as a rule, active = well fitted curve in the direction sought with a large enough effect; inconclusive = small, poorly fitted or top-dose-only effect, or another doubt; inactive = no such curve, though single readings can be large; an effect the other way counts as inactive or inconclusive.

SMILES	HT1080NT lethal	ALOX12 inh	HT1080 IDH1KD tx	IL-1B inflam inh	TDP1 cell noCPT	TDP1 cell CPT
Cc1cc(C)n(-c2nc(N(C)C)nc(N(C)C)n2)n1	7.08µM	i	6.31µM	i	14.6µM	?
O=C(Nc1ccc(F)cc1)c1cc2cc(F)ccc2[nH]1	nt	i	nt	nt	nt	nt
O=[N+]([O-])c1ccc(N=Nc2c(Cl)cc(O)cc2Cl)cc1	6.5µM	?	8.2µM	?	4.6µM	4.1µM
COc1cnc(-c2ccccn2)nc1Sc1ccc(C)cc1	?	i	?	i	3.3µM	5.2µM
CCOc1ccccc1CNC(=O)c1ccc(Sc2ccc(Cl)cc2)c(NC(C)=O)c1	i	i	i	i	?	?
COc1ccc(OC)c(NC(=O)CCN2CCN(c3ccccc3F)CC2)c1	i	i	i	i	13µM	29µM
Cc1ccc(CNC(=O)CSc2c(C(C)C)cnc3c2c(=O)n(C)c(=O)n3C)cc1	nt	?	nt	nt	25.9µM	14.6µM
Cc1ccc(C)c(NC(=O)c2cc(=O)c3cc(C)cc(C)c3o2)c1	nt	i	nt	nt	i	i
CCN(CC)c1ccc(/C=N/NC(=O)c2nnn(-c3nonc3N)c2C(C)C)c(O)c1	?	i	1.3µM	i	3.3µM	5.8µM
COc1ccc2c(c1)c(=O)c(C(=O)c1ccc(C)cc1)cn2Cc1ccccc1F	nt	i	nt	nt	?	?
Cc1ccc(OC(C)C(=O)Nc2ccc(Cl)cn2)c([N+](=O)[O-])n1 (configuration not stated)	i	i	i	i	i	i
CNc1nc(-c2ccccc2Cl)nc2ccccc12	nt	i	nt	nt	i	i
N=c1ccn(Cc2ccc(Cl)cc2)cc1	i	i	i	i	3.66µM	5.17µM
Cc1ccc(CNC(=O)NCC(C)N2CCOCC2)s1 (configuration not stated)	nt	i	nt	nt	nt	nt
O=C(NCC1COc2ccccc2O1)c1cccc(S(=O)(=O)N2CCCCC2)c1 (configuration not stated)	i	i	i	i	?	?
N#CC(C#N)=C1C=CC=CN1/C(=C\c1ccco1)C(=O)c1ccc(-c2ccccc2)cc1	?	?	?	-66.8	0.581µM	0.92µM
Cc1ccc(-n2c(SCC(=O)NCc3ccco3)nc3sc4c(c3c2=O)CC(C)(C)SC4)cc1	i	i	i	i	i	i
CC(=O)Nc1ccc(CN2CCc3c([nH]c4ccccc34)C2c2ccccn2)cc1 (configuration not stated)	23µM	i	18µM	i	21µM	?
Cc1cccc(NC(=O)CN2CCN(C(=O)CCNC(=O)c3ccc(C(C)(C)C)cc3)CC2)c1C	nt	i	nt	nt	nt	nt
COc1ccc(CCNc2ncnc3c2cnn3-c2ccc(F)cc2)cc1	nt	i	nt	nt	?	?
COc1ccc(-c2cnc3[nH]cc(CC(=O)Nc4cccc(N(C)C)c4)c3c2)cc1	nt	i	nt	nt	nt	nt
Cc1cc(C)nc(NC2=NCC(=O)N2CCc2c[nH]c3ccccc23)n1	i	i	i	i	i	i
O=S(=O)(NCc1ccccn1)c1cc(C(F)(F)F)ccc1Cl	i	i	i	i	i	?
Cc1ccc(C(=O)N2CCC(N3C(=O)CCC3C(=O)NC(C)C)CC2)c(C)c1 (configuration not stated)	nt	i	nt	nt	nt	nt
CC(=O)NCCNc1nc2cc(-c3ccccc3)sc2c(=O)n1C	i	i	i	i	?	?
SMILES	HT1080NT lethal	ALOX12 inh	HT1080 IDH1KD tx	IL-1B inflam inh	TDP1 cell noCPT	TDP1 cell CPT
CCCCn1c(N)c(N(CCOC)C(=O)CCCc2nc3ccccc3c(=O)[nH]2)c(=O)[nH]c1=O	i	?	i	i	i	i
CCOc1ccc(NC(=O)c2cc(-c3ccc[nH]3)n[nH]2)cc1	nt	i	nt	nt	nt	nt
CCCCNC(=O)c1nc(C2CCN(S(=O)(=O)c3ccccc3C(F)(F)F)CC2)oc1-c1ccccc1	i	i	i	i	16.4µM	23.1µM
COc1ccc2cnn(CC(=O)Nc3ccc(Br)cc3)c(=O)c2c1OC	nt	i	nt	nt	nt	nt
CCN1C[C@@H]2[C@@H]3C(=O)N(Cc4ccccc4)C(=O)[C@@H]3[C@](Cc3ccccc3)(C1=O)N2C(=O)c1ccc(C(C)(C)C)cc1	i	i	i	i	18µM	16µM
CN(C)c1ncnc2ccc(-c3cccc(C#N)c3)cc12	nt	i	nt	nt	?	26µM
Cc1ccc2c(c1)/C(=C/c1ccco1)C(=O)N2	i	?	i	i	?	i
Cc1ccc(-c2nc3sc(C(N)=O)c(N)c3c3c2CCCC3)cc1	i	?	i	i	?	?
CC(=O)Nc1ccc(CNC(=O)C2CCCC2)cc1	nt	i	nt	nt	nt	nt
Cc1ccc2c(CNCc3cccs3)c(C(=O)O)n(Cc3ccc(F)cc3)c2c1	nt	i	nt	nt	5.17µM	6.51µM
CCOC(=O)CNC(=O)c1ccc(OCC)cc1	nt	i	nt	nt	nt	nt
Cc1ccc(S(=O)(=O)Nc2ccc3c(c2)C(=O)N([C@@H](C)CO)C[C@@H](C)[C@@H](CN(C)S(=O)(=O)c2ccccc2)OCCCC[C@H](C)O3)cc1	i	?	i	i	10µM	8.2µM
C#CCN(C)Cc1nc(C2(O)CCN(C(=O)c3cccc(F)c3)CC2)cs1	nt	i	nt	nt	nt	nt
Clc1ccccc1OCCCn1ccnc1	i	0.35µM	i	i	i	i
O=C(Nc1ccc(F)c(Cl)c1)c1cc(C2CCCCN2C(=O)c2ccccc2)on1 (configuration not stated)	?	i	?	i	6.51µM	8.2µM
N#Cc1c(N)nc(N)nc1Nc1ccc(Br)cc1	i	i	i	i	14.6µM	?
O=C(CSc1ccccn1)Nc1ccc2c(c1)C(=O)c1ccccc1C2=O	?	?	20.6µM	i	16.4µM	?
CCC(C)(C(=O)NC1CCCC1)N(Cc1cccs1)C(=O)c1ccc2c(c1)OCO2 (configuration not stated)	i	i	i	i	20.6µM	18.4µM
Cc1nc(C)c(-c2ccc(SCC(=O)Nc3ccc(F)cc3F)nn2)s1	i	i	i	i	?	?
CCc1nc(Nc2ccncc2)c2oc3ccccc3c2n1	?	i	23µM	-59	2.3µM	5.8µM
NCCSCc1cccs1	nt	i	nt	nt	nt	nt
